Records with an inconclusive call do not appear. Where a call stands in place of a potency, no number is given. Activity calls are given as the source filed them. Calls come from the whole dose curve; as a rule, active = well fitted curve in the direction sought with a large enough effect; inconclusive = small, poorly fitted or top-dose-only effect, or another doubt; inactive = no such curve, though single readings can be large; an effect the other way counts as inactive or inconclusive.
Molecular target: Cytochrome P450 3A4 (Homo sapiens) (UniProt P08684)
Sequence (P08684 whole entry, looked up): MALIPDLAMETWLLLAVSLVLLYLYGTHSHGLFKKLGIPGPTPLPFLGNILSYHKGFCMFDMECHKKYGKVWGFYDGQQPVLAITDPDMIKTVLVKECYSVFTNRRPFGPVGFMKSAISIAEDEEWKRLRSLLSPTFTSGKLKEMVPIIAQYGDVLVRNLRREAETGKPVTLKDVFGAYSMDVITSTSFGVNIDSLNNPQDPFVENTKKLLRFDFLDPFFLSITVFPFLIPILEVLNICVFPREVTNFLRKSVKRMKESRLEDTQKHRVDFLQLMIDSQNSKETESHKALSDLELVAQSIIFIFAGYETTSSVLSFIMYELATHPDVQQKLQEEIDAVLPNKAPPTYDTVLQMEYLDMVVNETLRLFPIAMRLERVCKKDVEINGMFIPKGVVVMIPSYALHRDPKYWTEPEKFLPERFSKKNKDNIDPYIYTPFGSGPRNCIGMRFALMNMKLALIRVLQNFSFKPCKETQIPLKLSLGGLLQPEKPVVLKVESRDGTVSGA
Experiment: qHTS Assay for Inhibitors and Substrates of Cytochrome P450 3A4 (AID 884); note: nearly all actives have a fitted effect of over 50% in size; note: potency is the fitted concentration of half-maximal effect
Details: recombinant CYP3A4, Luciferin-PPXE luminescence; series mostly up to 57.1 µM
Summary of the method: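 Luminescent readout of luciferin produced by CYP3A4 (20 nM) dealkylation of Luciferin-PPXE, 25 uM (its KM). NADPH-driven reaction ran 60 min at RT after 10 min compound preincubation; data scaled to 57 uM ketoconazole as 100% inhibition.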

SMILES	Potency
Cc1cc(Nc2ccc(O)cc2)ccc1N	15.8 µM (active)
O=C1OC2(c3cc(Br)c(O)c(Br)c3Oc3c2cc(Br)c(O)c3Br)c2c(Cl)c(Cl)c(Cl)c(Cl)c21	20 µM (active)
ClC1=C(Cl)C(Cl)(Cl)C(Cl)=C1Cl	inactive
C/C=C1\C(=O)C[C@H]2[C@@H]3CCC4=CC(=O)CC[C@]4(C)[C@H]3CC[C@]12C	inactive
O=C1OC(O)C(C(Cl)Cl)=C1Cl (stereo not given)	inactive
CNc1ccc(O)cc1	12.6 µM (active)
c1ccc2c(c1)ccc1cc3c(ccc4ccccc43)cc12	inactive
c1ccc2c(c1)-c1cccc3c1c-2cc1ccccc13	inactive
O=Cc1ccc(Cl)c(Cl)c1	inactive

Molecular target: Cytochrome P450 3A4 (Homo sapiens) (UniProt P08684)
Experiment: qHTS Assay for Activators of Cytochrome P450 3A4 (AID 885); note: nearly all actives have a fitted effect of over 65% in size
Details: recombinant CYP3A4, Luciferin-PPXE luminescence, 60 min; series mostly up to 57.1 µM
Summary of the method: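 Human CYP3A4 dealkylates Luciferin-PPXE to luciferin, which luciferase detection converts to light. Substrate was at its KM (25uM), buffer 200mM KPO4, reaction 60 min at RT.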

SMILES	Potency
Oc1ccc2cc(SSc3ccc4cc(O)ccc4c3)ccc2c1	inactive
Nc1ccc2cc3ccccc3cc2c1	inactive
CN(C)c1ccc(C2(c3ccc(N(C)C)cc3)OC(=O)c3cc(N(C)C)ccc32)cc1	inactive
Cc1cc(Nc2ccc(O)cc2)ccc1N	inactive
CO[C@H]1/C=C/O[C@@]2(C)Oc3c(C)c(O)c4c(O)c(c5c(c4c3C2=O)NC2(CCN(CC(C)C)CC2)N=5)=NC(=O)/C(C)=C\C=C\[C@H](C)[C@H](O)[C@@H](C)[C@@H](O)[C@@H](C)[C@H](OC(C)=O)[C@@H]1C	inactive
Cc1cc(O)c(C(C)(C)C)cc1Sc1cc(C(C)(C)C)c(O)cc1C	inactive
Cc1ccc(S(=O)(=O)Oc2ccc(N=Nc3ccc(-c4ccc(N=Nc5c(O)ccc6cc(S(=O)(=O)O)cc(S(=O)(=O)O)c56)c(C)c4)cc3C)cc2)cc1	inactive
O=C1OC2(c3cc(Br)c(O)c(Br)c3Oc3c2cc(Br)c(O)c3Br)c2c(Cl)c(Cl)c(Cl)c(Cl)c21	inactive
CNc1ccc(O)cc1	inactive
CCC(C)Nc1ccc(NC(C)CC)cc1 (stereo not given)	inactive
O=C=Nc1ccc(Cc2ccc(N=C=O)cc2)cc1	inactive

Test system: not listed separately
Experiment: Cell Viability - LYMP2-001 (AID 921);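 note: cells exposed to compound for 24 h at 37 °C; nearly all actives have a fitted effect of over 70% in size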; note: potency is the fitted concentration of half-maximal effect
Details: LYMP2-001 lymphoblastoid cell viability; series mostly up to 92.2 µM
Summary of the method: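 Human lymphoblastoid LYMP2-001 cells, 2500 per well, in complete medium, treated 24 h at 37 C. Viability from cellular ATP by CellTiter-Glo luminescence; AC50 from Hill-equation fits of qHTS concentration-response.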

SMILES	Potency
Nc1ccc2cc3ccccc3cc2c1	inactive
CN(C)c1ccc(C2(c3ccc(N(C)C)cc3)OC(=O)c3cc(N(C)C)ccc32)cc1	inactive
Cc1cc(Nc2ccc(O)cc2)ccc1N	31.6 µM (active)
Cc1cc(O)c(C(C)(C)C)cc1Sc1cc(C(C)(C)C)c(O)cc1C	39.8 µM (active)
C=C(C)c1ccccc1	inactive
C=CC(=O)OCCOCCOC(=O)C=C	12.6 µM (active)
O=C1OC(O)C(C(Cl)Cl)=C1Cl (stereo not given)	20 µM (active)
CNc1ccc(O)cc1	3.16 µM (active)
CC(=O)Nc1ccc(C(=O)CCl)cc1	3.98 µM (active)
CCC(C)Nc1ccc(NC(C)CC)cc1 (stereo not given)	5.01 µM (active)
O=C=Nc1ccc(Cc2ccc(N=C=O)cc2)cc1	inactive
c1ccc2c(c1)ccc1cc3c(ccc4ccccc43)cc12	inactive
c1ccc2c(c1)-c1cccc3c1c-2cc1ccccc13	inactive
O=[N+]([O-])c1cc([N+](=O)[O-])c2ccc(S(=O)(=O)O)cc2c1O	inactive
O=Cc1ccc(Cl)c(Cl)c1	inactive

Test system: not listed separately
Experiment: MultiTox-Fluor Cytotoxicity Assay - LYMP1-001 - Dead Cells (AID 946);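 note: cells exposed to compound for 16 h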; note: potency is the fitted concentration of half-maximal effect
Details: LYMP1-001 lymphoblastoid cells, dead-cell protease fluorescence; series mostly up to 92.2 µM
Summary of the method: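 LYMP1-001 lymphoblastoid cells (2500/well) treated 16 h at 37 C. Dead-cell protease cleavage of bis-AAF-R110 read at Ex/Em 485/520. Normalized to DMSO and 15 uM tetraoctylammonium bromide; AC50 from Hill fits.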

SMILES	Potency
Oc1ccc2cc(SSc3ccc4cc(O)ccc4c3)ccc2c1	inactive
Nc1ccc2cc3ccccc3cc2c1	inactive
CN(C)c1ccc(C2(c3ccc(N(C)C)cc3)OC(=O)c3cc(N(C)C)ccc32)cc1	inactive
Cc1cc(Nc2ccc(O)cc2)ccc1N	inactive
Cc1cc(O)c(C(C)(C)C)cc1Sc1cc(C(C)(C)C)c(O)cc1C	31.6 µM (active)
C=C(C)c1ccccc1	inactive
Cc1ccc(S(=O)(=O)Oc2ccc(N=Nc3ccc(-c4ccc(N=Nc5c(O)ccc6cc(S(=O)(=O)O)cc(S(=O)(=O)O)c56)c(C)c4)cc3C)cc2)cc1	inactive
O=C1OC2(c3cc(Br)c(O)c(Br)c3Oc3c2cc(Br)c(O)c3Br)c2c(Cl)c(Cl)c(Cl)c(Cl)c21	inactive
ClC1=C(Cl)C(Cl)(Cl)C(Cl)=C1Cl	inactive
C=CC(=O)OCCOCCOC(=O)C=C	50.1 µM (active)
C/C=C1\C(=O)C[C@H]2[C@@H]3CCC4=CC(=O)CC[C@]4(C)[C@H]3CC[C@]12C	50.1 µM (active)
CNc1ccc(O)cc1	25.1 µM (active)
CC(=O)Nc1ccc(C(=O)CCl)cc1	25.1 µM (active)
O=C=Nc1ccc(Cc2ccc(N=C=O)cc2)cc1	inactive
c1ccc2c(c1)ccc1cc3c(ccc4ccccc43)cc12	inactive
c1ccc2c(c1)-c1cccc3c1c-2cc1ccccc13	inactive
O=[N+]([O-])c1cc([N+](=O)[O-])c2ccc(S(=O)(=O)O)cc2c1O	inactive
O=Cc1ccc(Cl)c(Cl)c1	inactive

Test system: not listed separately
Experiment: MultiTox-Fluor Cytotoxicity Assay - LYMP1-001 - Live Cells (AID 947); note: potency is the fitted concentration of half-maximal effect
Details: LYMP1-001 lymphoblastoid cells, live-cell protease fluorescence viability; series mostly up to 92.2 µM

SMILES	Potency
Nc1ccc2cc3ccccc3cc2c1	inactive
CN(C)c1ccc(C2(c3ccc(N(C)C)cc3)OC(=O)c3cc(N(C)C)ccc32)cc1	inactive
Cc1cc(Nc2ccc(O)cc2)ccc1N	inactive
CO[C@H]1/C=C/O[C@@]2(C)Oc3c(C)c(O)c4c(O)c(c5c(c4c3C2=O)NC2(CCN(CC(C)C)CC2)N=5)=NC(=O)/C(C)=C\C=C\[C@H](C)[C@H](O)[C@@H](C)[C@@H](O)[C@@H](C)[C@H](OC(C)=O)[C@@H]1C	inactive
Cc1cc(O)c(C(C)(C)C)cc1Sc1cc(C(C)(C)C)c(O)cc1C	31.6 µM (active)
C=C(C)c1ccccc1	inactive
ClC1=C(Cl)C(Cl)(Cl)C(Cl)=C1Cl	inactive
C=CC(=O)OCCOCCOC(=O)C=C	31.6 µM (active)
C/C=C1\C(=O)C[C@H]2[C@@H]3CCC4=CC(=O)CC[C@]4(C)[C@H]3CC[C@]12C	inactive
O=C1OC(O)C(C(Cl)Cl)=C1Cl (stereo not given)	inactive
CNc1ccc(O)cc1	31.6 µM (active)
CC(=O)Nc1ccc(C(=O)CCl)cc1	20 µM (active)
CCC(C)Nc1ccc(NC(C)CC)cc1 (stereo not given)	12.6 µM (active)
O=C=Nc1ccc(Cc2ccc(N=C=O)cc2)cc1	inactive
c1ccc2c(c1)ccc1cc3c(ccc4ccccc43)cc12	inactive
c1ccc2c(c1)-c1cccc3c1c-2cc1ccccc13	inactive
O=Cc1ccc(Cl)c(Cl)c1	inactive

From PubChem BioAssay (NCATS)
